This is a sample that favours compounds with a hit; in the whole collection about 4.1% have one here.
CaV13 ICDI inh = Disruptors of the CACNA1D IQ motif to Ca2+-dependent inactivation inhibitor domain association, primary screening, Förster resonance energy transfer in intact living …; inhibition, % at 12.3 µM; HEK cells, CFP/YFP FRET ICDI-IQ, plate reader, 10 min; percent FRET-ratio fall versus neutral wells; actives 0.098% (n = 340,000);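 active = mean replicate inhibition of at least 30% and at least 1% of replicates passing that level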;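 also: 0% = median of the neutral control wells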
ALR H2O2 inh = inhibitors of human ALR sulfhydryl oxidase, primary screen, biochemical, H2O2 detection, HRP-luminol luminescence, single point | inhibition, % (test concentration not listed) | actives 3.8% (n = 290,000) | FAD-linked sulfhydryl oxidase ALR (Homo sapiens), P55789 | AID 485317, 2010 | purified ALR, DTT oxidation;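 active = mean replicate inhibition above about 79%, with every replicate also reaching it, limit read from the data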
IDE inh = human IDE inhibitors in live cells, primary screen, fluorescence polarization, HEK cells, FAbetaB substrate | Insulin-degrading enzyme (Homo sapiens), P14735 | FAbetaB cleavage | inhibition, % at 5.59 µM | actives 0.41% (n = 320,000);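 active = percent inhibition above the average of all tested compounds plus 3 SD, set per screening campaign, cut at about 16% in these data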;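 also: IDE supplied by intact live HEK cells; FP after avidin binding of uncleaved biotin substrate so inhibition keeps polarization high; 0% = DMSO wells and 100% = 60 µM reference IDE inhibitor Ii1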
Target sequence (P14735 whole entry, looked up): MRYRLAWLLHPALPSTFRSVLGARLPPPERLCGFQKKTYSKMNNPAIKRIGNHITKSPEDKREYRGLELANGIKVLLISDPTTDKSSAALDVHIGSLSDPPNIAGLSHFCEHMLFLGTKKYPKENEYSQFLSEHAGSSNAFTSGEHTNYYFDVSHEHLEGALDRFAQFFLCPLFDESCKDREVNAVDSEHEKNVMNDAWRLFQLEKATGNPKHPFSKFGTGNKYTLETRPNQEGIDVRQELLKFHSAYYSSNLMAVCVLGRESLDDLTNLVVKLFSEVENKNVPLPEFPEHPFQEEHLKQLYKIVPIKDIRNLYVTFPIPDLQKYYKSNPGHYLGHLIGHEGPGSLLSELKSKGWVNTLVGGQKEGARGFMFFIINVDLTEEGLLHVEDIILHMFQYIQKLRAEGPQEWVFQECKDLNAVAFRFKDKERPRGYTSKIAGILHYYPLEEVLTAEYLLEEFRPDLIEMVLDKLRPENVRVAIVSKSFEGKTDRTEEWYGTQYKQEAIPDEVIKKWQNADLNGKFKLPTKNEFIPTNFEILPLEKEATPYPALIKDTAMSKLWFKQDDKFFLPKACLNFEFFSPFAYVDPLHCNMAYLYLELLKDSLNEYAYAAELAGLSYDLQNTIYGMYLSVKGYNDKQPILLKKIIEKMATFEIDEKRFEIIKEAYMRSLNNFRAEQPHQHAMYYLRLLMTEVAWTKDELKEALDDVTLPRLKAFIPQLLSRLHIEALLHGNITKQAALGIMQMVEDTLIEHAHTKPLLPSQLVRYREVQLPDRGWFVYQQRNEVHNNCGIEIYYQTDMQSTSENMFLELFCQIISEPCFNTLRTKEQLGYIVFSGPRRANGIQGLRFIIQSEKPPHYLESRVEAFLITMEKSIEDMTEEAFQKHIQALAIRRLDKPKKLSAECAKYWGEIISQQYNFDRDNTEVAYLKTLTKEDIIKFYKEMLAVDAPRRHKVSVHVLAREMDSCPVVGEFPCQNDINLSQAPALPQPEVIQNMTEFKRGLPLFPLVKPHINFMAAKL
M18AAP inhibitor = PfM18AAP inhibitors, malaria aminopeptidase, primary screen, biochemical, QFRET, recombinant enzyme; H-Glu-NHMec fluorogenic cleavage; inhibition, % at 7.35 µM; actives 1.2% (n = 290,000); AID 1822, 2009;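 active = inhibition above the campaign mean inhibition over all tested compounds plus 3 SD, cut at about 28% in these data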;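 also: 0% = plate median of test compound wells and 100% = 2 mM ZnCl2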
PolyA inh = polyadenylation inhibitors in yeast reporter cells, primary screen, luminescence, S. cerevisiae | activity score, % at 12 µM | S. cerevisiae SKY197-pL101 polyadenylation reporter, beta-gal luminescence; efflux-impaired pdr1/pdr3 knockout yeast; score 100 = 6 SD above DMSO | actives 0.02% (n = 300,000);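 active = lowest replicate activity score at least 50, where 100 means six control SD above control mean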;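 also: yeast exposed to compound for 9 h at 30 °C; higher score means more reporter readthrough which indicates perturbed polyadenylation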
IDE cell activ = human IDE activators in live cells, primary screen, fluorescence polarization, HEK cells, FAbeta-B substrate. FAbeta-B cleavage; 0% vehicle, 100% cell-free pure enzyme wells. activation, % at 5.96 µM. actives 0.073% (n = 340,000);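 active = activation above the mean of all tested compounds plus 3 SD, set per screening campaign, cut at about 17% in these data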
* marks the source's active call; other numbers are inactive results; x = no result shown.

SMILES	CaV13 ICDI inh	ALR H2O2 inh	IDE inh	M18AAP inhibitor	PolyA inh	IDE cell activ
O=C(CN(C(=O)C1CSC(=O)C1)c1ccc(F)cc1)NCc1ccc2c(c1)OCO2 (stereo unspecified)	-7	-2	8	-2	6	4
COc1ccc(NC(=O)CSc2nc3ccc(Nc4nc(N5CCOCC5)nc(N5CCOCC5)n4)cc3s2)cc1	-3	5	5	-2	-7	3
CC(C)Cn1c(NCCO)nc2ccccc21	-3	24	9	1	-5	0
Nc1nc2ccccc2cc1C(=O)NCc1cccs1	-16	x	x	x	x	x
COC(=O)c1sc(-c2ccc(Cl)cc2)cc1NC(=O)/C=C/C(=O)O	-5	84*	3	-3	4	-2
COc1cccc(-c2nc(CS(=O)CC(=O)NCCc3ccccc3)c(C)o2)c1 (stereo unspecified)	-3	99*	4	-2	-1	8
CC(=O)Nc1ccc(S(=O)(=O)NNC(=O)COc2cc(C)ccc2C(C)C)cc1	x	99*	-5	-2	-6	-1
c1ccc(-c2csc(Nc3cccnc3)n2)nc1	-8	5	-3	1	-1	-6
c1ccc(CNc2ccc3c(c2)ncn3C2CCCCC2)nc1	-9	94*	-1	3	-2	5
O=C(CSC1CC(=O)N(CCc2ccccc2)C1=O)Nc1cccc(Cl)c1 (stereo unspecified)	-8	99*	11	-2	-9	-4
CCCn1nnc(NC(=O)/C=C/c2cc(Br)ccc2OC)n1	12	17	-3	-13	12	3
CCCC1CCC(c2ccc(C(N)=O)cc2)CC1 (stereo unspecified)	x	-6	1	9	-6	0
Cc1cc(O)ccc1Nc1nc(-c2cccs2)cs1	-5	88*	5	11	4	-1
COc1cc(C(=O)O/N=C2/C=C(C)C(=O)C=C2C)cc(OC)c1OC	-1	26	-8	-1	x	-4
COc1ccccc1-c1c(NC(=O)C(C)C)n(C)c2ccccc2c1=O	-19	0	-2	2	4	3
CC(C)C[C@H]1CNC(=O)C(=O)N1C[C@@H]1CCCN1C[C@H](Cc1ccccc1)N1C[C@H](Cc2ccccc2)N(CC2CCCCC2)C(=O)C1=O	-6	x	x	x	x	x
N/C(=N\OC(=O)C1CC1)c1ccc([N+](=O)[O-])s1	-3	-26	2	-1	5	2
CCOc1cc(-c2nc3ccccn3c2NCC2CCCO2)ccc1O (stereo unspecified)	-5	69	-8	30*	5	0
CCOc1ccc(C(=O)NNC(=O)C2CC(=O)N(c3ccc(C)cc3)C2)cc1 (stereo unspecified)	-5	x	4	x	1	-3
CCN(CC)Cc1c(O)c(Cl)cc2c(C)c(C)c(=O)oc12	x	39	4	4	-9	7
Cc1cccc(C(=O)N/C(=C\c2ccco2)C(=O)N2CCCC2)c1	2	95*	1	29*	-4	5
N#CCCN(CCC#N)S(=O)(=O)c1ccc(C(=O)Nc2nnc(C3=COCCO3)o2)cc1	-4	-17	0	5	22	2
COc1ccccc1-n1c(SCC(=O)Nc2ccccc2C)nc(O)cc1=O	-5	10	7	6	-8	3
S=c1[nH]nc(-c2ccncc2)n1/N=C/C=C/c1ccccc1	-6	92*	-3	27	4	0
CC(C)Oc1ccc(Cc2cnc(=S)[nH]c2N)cc1	-3	1	7	31*	-16	-15
COc1ccccc1N1CCN(C(=O)CCSCc2ccccc2F)CC1	-3	96*	1	2	4	5
COc1cccc(COC(=O)c2cc(S(=O)(=O)N3CCOCC3)ccc2Cl)c1OC	-6	x	x	x	x	0

Screening data (PubChem BioAssay)
